The record followed here is PubChem BioAssay.

The subject of test [1] is TRPC4 beta (transient receptor potential cation channel C4), mouse. The test is described as follows: TRPC4 cation channel opening, retest – cell-based, Fluo4 calcium, HEK293 TRPC4beta/mu-opioid, duplicates, 10 µM, confirmation (AID 2426).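 On activation: percent rise of integrated ratio over buffer wells lacking compound which define 0%.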 As to conditions: Fluo4 calcium fluorescence, at 10 µM; stronger effect = higher value.
Test [2] concerns transient receptor potential cation channel C4 beta (TRPC4), mouse. Nature of the test: TRPC4 cation channel opening, second retest – cell-based, second round, Fluo4, HEK293 TRPC4beta/mu-opioid, 1 µM, confirmation (AID 2461;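 active means primary screen active and over 50% activation in each of two duplicate runs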;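 on activation: 0% = wells without test compound as baseline of integrated fluorescence ratio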). As to conditions: Fluo4 calcium fluorescence, at 1 µM; stronger effect = higher value.
In test [3] the test system is TRPC4 (transient receptor potential cation channel C4 beta), mouse. Nature of the test: potentiation of DAMGO EC20 TRPC4 response – cell-based, second round, Fluo-4, HEK293 TRPC4beta/mu-opioid, 1 µM, confirmation (AID 2554;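 active means primary screen hit whose fluorescence ratio, in both repeats, exceeds the weak agonist control mean by 3 SD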). The settings on record: DAMGO EC20, Fluo-4 calcium flux, at 1 µM; stronger effect = higher value.
Test [4] relates to TRPC4 beta (transient receptor potential cation channel C4), mouse. Nature of the test: potentiation of DAMGO EC20 TRPC4 response – cell-based, Fluo-4, HEK293 TRPC4beta/mu-opioid, confirmation (AID 2555;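 active means primary screen hit whose calcium fluorescence ratio, in both repeats, exceeds the weak agonist control mean by 3 SD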). The settings on record: DAMGO EC20, Fluo-4 calcium flux, at 10 µM; stronger effect = higher value.
Test [5] addresses Short transient receptor potential channel 4 (Mus musculus) (UniProt Q9QUQ5). The test is described as follows: blockers of DAMGO-evoked TRPC4 calcium flux – cell-based, Fluo4, HEK293 TRPC4beta/mu-opioid, confirmation (AID 2636;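 active means calcium signal cut by more than 3 SD below the full-agonist control yet still positive, in both repeats and the earlier primary screen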). As to conditions: at 10 µM; stronger effect = higher value.
The target is the same in test [6]. The test is described as follows: blockers of DAMGO-evoked TRPC4 calcium flux – cell-based, second round, Fluo4, HEK293 TRPC4beta/mu-opioid, 1 µM, confirmation (AID 2637;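 active means calcium signal ratio cut to more than 3 SD under the fully stimulated control mean yet still positive, in both repeats and the primary screen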). As to conditions: at 1 µM; stronger effect = higher value.
The target is the same in test [7]. The test is described as follows: potentiation of DAMGO-evoked TRPC4 calcium signal – cell-based, HEK293 TRPC4/mu-opioid, Fluo-4 calcium, EC20 DAMGO, dose response (AID 434941;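 active means earlier screen potentiator hit that boosts the TRPC4 ion channel at some dose, with a dose response; inactive means no potentiation, no dose response, or not a prior hit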;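 further: calcium entry triggered by an EC20 dose of DAMGO at the co-expressed mu-opioid receptor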).
Test [8] has the same target. Nature of the test: block of DAMGO-driven TRPC4 calcium entry – cell-based, HEK293 TRPC4/mu-opioid, Fluo-4 calcium, dose response (AID 434942;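 active means primary screen inhibitor hit that blocks the TRPC4 channel at some tested dose, yielding a dose curve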).
For test [9], the target named is Short transient receptor potential channel 6 (Mus musculus) (UniProt Q61143). The test is described as follows: TRPC6 blockade by TRPC4 inhibitor hits – cell-based, HEK293, membrane potential dye, duplicate, selectivity assay for TRPC4 inhibitor project, confirmation (AID 434948;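 active means active in primary screen and both duplicates, each dropping signal beyond three positive-control SD with fluorescence still positive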). As to conditions: HEK293 TRPC6, membrane potential dye fluorescence, at 10 µM; inhibition: stronger effect = higher value, stimulated with maximal-effect acetylcholine unless noted; outcome: stimulated with maximal-effect acetylcholine unless noted.
Chain of Short transient receptor potential channel 6 (Mus musculus) (Q61143 whole entry, looked up): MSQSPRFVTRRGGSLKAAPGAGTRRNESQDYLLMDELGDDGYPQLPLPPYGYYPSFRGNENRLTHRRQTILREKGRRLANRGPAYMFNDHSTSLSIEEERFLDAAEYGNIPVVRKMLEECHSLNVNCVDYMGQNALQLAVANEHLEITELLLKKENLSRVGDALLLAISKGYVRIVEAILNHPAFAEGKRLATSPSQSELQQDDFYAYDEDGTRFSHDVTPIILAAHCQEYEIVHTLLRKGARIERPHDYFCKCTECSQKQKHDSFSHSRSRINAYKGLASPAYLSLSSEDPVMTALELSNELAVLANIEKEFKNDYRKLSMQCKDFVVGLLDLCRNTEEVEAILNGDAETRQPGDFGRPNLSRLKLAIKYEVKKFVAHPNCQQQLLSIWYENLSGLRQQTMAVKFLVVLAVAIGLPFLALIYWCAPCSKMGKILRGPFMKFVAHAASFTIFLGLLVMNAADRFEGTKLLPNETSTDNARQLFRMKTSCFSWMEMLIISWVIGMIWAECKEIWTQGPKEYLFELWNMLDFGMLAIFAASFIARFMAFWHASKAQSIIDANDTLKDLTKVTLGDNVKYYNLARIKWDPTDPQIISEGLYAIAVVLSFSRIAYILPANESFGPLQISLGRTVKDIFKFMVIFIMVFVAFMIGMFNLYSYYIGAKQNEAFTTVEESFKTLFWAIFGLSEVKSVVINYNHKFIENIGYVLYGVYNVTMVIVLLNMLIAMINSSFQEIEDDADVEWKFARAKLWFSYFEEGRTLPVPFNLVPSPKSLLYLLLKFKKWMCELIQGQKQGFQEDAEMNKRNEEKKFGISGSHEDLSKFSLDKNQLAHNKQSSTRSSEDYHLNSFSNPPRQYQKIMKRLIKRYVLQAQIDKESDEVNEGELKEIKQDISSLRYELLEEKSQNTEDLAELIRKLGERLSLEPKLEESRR

Test [10] has the same target. Nature of the test: TRPC6 opening by TRPC4 activator hits – cell-based, HEK293, membrane potential dye, duplicate, selectivity assay for TRPC4 activator project, confirmation (AID 434950;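 active means membrane potential signal rise above negative control mean plus 3 SD in both duplicates, also active in the earlier TRPC4 screen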;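 on activation: 0% = buffer only wells and 100% = acetylcholine maximal-effect wells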). As to conditions: HEK293 TRPC6, membrane potential fluorescence, at 10 µM; activation: stronger effect = higher value; outcome: activation.
The target is the same in test [11]. The test is described as follows: positive modulators of mouse TRPC6 channel – HEK293 cells, membrane potential dye, duplicate, selectivity assay for TRPC4 potentiator project, confirmation (AID 434952;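 active means compound raising the membrane signal above positive-control mean plus 3 SD in both repeats, and a primary screen hit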). As to conditions: HEK293 TRPC6, membrane potential dye fluorescence, at 10 µM; maximal acetylcholine added after compound unless noted.
The target in test [12] is Short transient receptor potential channel 4 (Mus musculus) (UniProt Q9QUQ5). Nature of the test: calcium flux activators in TRPC4/5HT1a cells, counter-screen for TRPC4 activator project, cell-based, second counter screen, HEK293 TRPC4/5HT1a, Fluo-4 (AID 434977;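 active means calcium signal rise above buffer-control mean plus 5 SD in both duplicates, and also a hit in the primary screen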;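 on activation: plate controls were assay buffer for no effect and maximal serotonin response for full effect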). The settings on record: Fluo-4 calcium flux, at 10 µM; stronger effect = higher value.
Chain of Short transient receptor potential channel 4 (Mus musculus) (Q9QUQ5 whole entry, looked up): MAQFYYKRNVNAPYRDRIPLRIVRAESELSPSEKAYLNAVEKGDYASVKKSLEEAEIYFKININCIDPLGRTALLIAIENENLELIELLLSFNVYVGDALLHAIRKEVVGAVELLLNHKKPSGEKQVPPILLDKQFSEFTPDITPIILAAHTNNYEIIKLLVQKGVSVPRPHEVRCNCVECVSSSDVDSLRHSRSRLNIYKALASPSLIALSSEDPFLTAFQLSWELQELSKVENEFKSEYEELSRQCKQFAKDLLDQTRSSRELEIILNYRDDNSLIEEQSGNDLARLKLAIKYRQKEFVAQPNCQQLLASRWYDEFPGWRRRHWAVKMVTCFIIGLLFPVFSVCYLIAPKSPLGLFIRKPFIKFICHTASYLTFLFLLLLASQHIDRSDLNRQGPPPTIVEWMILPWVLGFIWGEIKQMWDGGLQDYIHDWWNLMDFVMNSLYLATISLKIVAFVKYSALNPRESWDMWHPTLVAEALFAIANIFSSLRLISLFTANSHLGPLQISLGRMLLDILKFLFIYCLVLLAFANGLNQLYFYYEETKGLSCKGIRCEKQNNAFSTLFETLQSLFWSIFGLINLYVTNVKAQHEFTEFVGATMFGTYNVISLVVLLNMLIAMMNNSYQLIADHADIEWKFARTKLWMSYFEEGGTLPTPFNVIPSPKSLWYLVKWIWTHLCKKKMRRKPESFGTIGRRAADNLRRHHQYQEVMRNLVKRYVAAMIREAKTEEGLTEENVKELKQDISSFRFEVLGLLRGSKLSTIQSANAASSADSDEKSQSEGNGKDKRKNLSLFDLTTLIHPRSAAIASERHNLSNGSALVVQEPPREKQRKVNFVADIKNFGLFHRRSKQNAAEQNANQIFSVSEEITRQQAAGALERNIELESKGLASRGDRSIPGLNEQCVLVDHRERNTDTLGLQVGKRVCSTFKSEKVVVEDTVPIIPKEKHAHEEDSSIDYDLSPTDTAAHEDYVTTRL
Test [13] can be described thus: serotonin-gated TRPC4 signal block – cell-based, second counter screen, HEK293 TRPC4/5HT1a, Fluo-4, counter-screen for TRPC4 inhibitor project, confirmation (AID 434978;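 active means primary screen active whose calcium signal fell more than 3 SD beyond the full-serotonin control mean in both duplicate plates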;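 further: serotonin given first at submaximal then at maximal dose after compound preincubation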). As to conditions: Fluo-4 calcium flux, at 10 µM; inhibition: stronger effect = higher value, serotonin added to trigger calcium flux unless noted; outcome: serotonin added to trigger calcium flux unless noted.

Test [14] has as its system TRPC4 (mouse), co-expressed with 5HT1a in HEK293. The test is described as follows: enhancement of serotonin-evoked TRPC4 response – cell-based, second counter screen, HEK293 TRPC4/5HT1a, Fluo-4, counter-screen for TRPC4 potentiator project, confirmation (AID 434979;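 active means signal rise over 3 SD above mean of control wells given weak agonist, in both repeats and first screen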). As to conditions: Fluo-4 calcium flux, at 10 µM; outcome: serotonin added at its EC20 dose unless noted; potentiation: stronger effect = higher value, serotonin added at its EC20 dose unless noted.

Test [15] is described as follows: nonspecific calcium rise without TRPC4 – cell-based, HEK293 mu-opioid receptor line, counter-screen for TRPC4 activator project, confirmation (AID 449723;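 active means hit in primary screen, with calcium signal over 5 SD above buffer well mean in both duplicates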;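 further: counter screen cells carry the mu-opioid receptor alone and lack TRPC4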). As to conditions: HEK293 mu-opioid cells, Fluo-4 calcium fluorescence, at 10 µM; stronger effect = higher value.
Test [16] is described as follows: nonspecific potentiation of DAMGO calcium response – cell-based, HEK293 mu-opioid receptor line, counter-screen for TRPC4 allosteric potentiator project, confirmation (AID 449724;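 active means calcium signal rise more than 3 SD above the low-dose agonist control mean, in both duplicate plates and the primary screen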;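 further: HEK293 cells carrying mu-opioid receptor only with no TRPC4 channel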). As to conditions: HEK293 mu-opioid receptor cells, Fluo-4 calcium flux, at 10 µM; compound added before EC20 DAMGO stimulus unless noted.

The structures appear in SMILES notation. For some assays here: Results with a measured potency or affinity are listed apart. Activity calls are given as the source filed them.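 How the source made its calls, unless noted: active means fluorescence ratio normalized to control raised more than 50% in primary screen plus both repeat runs; inactive means the rest.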

With `Cc1ccccc1C(O)(Cc1ccccc1)C1CN2CCC1CC2` (stereo not drawn), the activation in [1] is 109% (active); in test [10] it was 51% (active). Further, the outcome in test [2], in test [3], in test [4], in test [5], in [6] and in test [7] was inactive. Also, the outcome in test [8], in test [9], in test [11], in test [12], in test [13] and in [14] was inactive. The result in [15] and in test [16] was inactive.
Consider `CC1(C)CC(CCNCc2ccc3c(c2)OCO3)(Cc2ccccc2)CCO1` (stereo not drawn), for which the activation in [1] was 169% (active); in [10], 70% (active); in test [12], 5.46% (active). Also, the result in test [2], in test [3], in [4], in test [5], in [6] and in test [7] was inactive. The outcome in [8], in [9], in test [11], in test [13], in test [14] and in [15] was inactive. For the same compound, the result in [16] was inactive.
For `O=C(CCCc1ccccc1)NCCc1cnc[nH]1`, the activation was 137% (active) in test [1] and 35.3% (active) in [12]. In addition, the result in test [2], in test [3], in test [4], in test [5], in [6] and in [7] was inactive. Further, the result in test [8], in [9], in test [10], in test [11], in test [13] and in [14] was inactive. Further, the outcome in test [15] and in test [16] was inactive.
Turning to `CC1CN(c2ccc([N+](=O)[O-])c3cccnc23)CC(C)N1` (stereo not drawn), the activation in [1] is 108% (active); in test [2], 81% (active); in test [12] it was 35.7% (active). Further, the result in test [3], in [4], in test [5], in test [6], in test [7] and in test [8] was inactive. For the same compound, the compound was called inactive in test [9], in test [10], in [11], in test [13], in test [14] and in test [15]. Also, the result in test [16] was inactive.
On to `Fc1cccc(C2NCCc3[nH]cnc32)c1` (stereo not drawn), for which the values for the activation in [1] and in test [12] were 201% (active) and 53.4% (active), respectively. Also, the outcome in test [2], in test [3], in test [4], in [5], in test [6] and in test [7] was inactive. Further, the result in test [8], in test [9], in test [10], in test [11], in test [13] and in test [14] was inactive. The outcome in [15] and in test [16] was inactive.
Consider `Cc1ccc(Cl)cc1N1CCN(CCN)CC1`, for which the activation was 131% (active) in [1], 119% (active) in test [2] and 53.8% (active) in test [12]. Further, the outcome in test [3], in test [4], in test [5], in [6], in [7] and in test [8] was inactive. The result in test [9], in test [10], in test [11], in test [13], in test [14] and in test [15] was inactive. Moreover, in [16], the result was inactive.
In the case of `CCOC(=O)C1(CCc2ccccc2)CCN(Cc2csc(C(C)=O)c2)CC1`, the outcome in [1], in [2], in test [3], in test [4], in [5] and in [6] was inactive. Moreover, the outcome in test [7], in test [8], in test [9], in [11], in test [12] and in test [13] was inactive. Also, the outcome in [14], in test [15] and in [16] was inactive. Also, in test [10], the activation was 57.5% (active).
`COc1cc2c3cc1Oc1cc(ccc1O)C[C@@H]1c4c(cc(OC)c(O)c4Oc4ccc(cc4)C[C@H]3N(C)CC2)CCN1C`: the activation in test [1] is 69% (active); in test [10], 26% (active). Also, the outcome in test [2], in [3], in [4], in test [5], in test [6] and in [7] was inactive. The outcome in test [8], in [9], in [11], in test [12], in test [13] and in test [14] was inactive. Moreover, the result in test [15] and in test [16] was inactive.
